According to PubChem BioAssay (EPA / NIEHS):
Where “and” joins values, the source holds several entries; their conditions need not be identical. Equal entries are not always repeated. Records with an inconclusive call do not appear. Where a structure was tested more than once in an assay, its records may differ in their call. Calls of active or inactive are those of the source. How the source made its calls, unless noted: active means hit-call score of the fitted dose curve at least 0.9, where 1 is the maximum; inconclusive means response in the unintended direction; inactive means score below 0.9.

Assays:
[1] = read-out: UDP glucuronosyltransferase (UGT1A1), UGT1A1 (gene 54658); experiment: LTEA_HepaRG_UGT1A1: Life Technologies and Expression Analysis (LTEA) Assay for UDP glucuronosyltransferase (UGT1A1) using HepaRG (AID 2283538; active means hit-call score of the fitted dose curve at least 0.9, where 1 is the maximum; inactive means score below 0.9); settings: mRNA level, 48 h; actives raise or lower the signal
How it was run: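 Differentiated human HepaRG cells in serum-free induction medium were exposed in duplicate for 48 h to eight half-log concentrations up to 100 uM in 0.5% DMSO. UGT1A1 mRNA was quantified by TaqMan qRT-PCR, normalized to ACTB, GAPDH and POLR2A, and fitted bidirectionally against DMSO.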

[2] = read-out: UDP glucuronosyltransferase (UGT1A6), UGT1A6 (gene 54578); experiment: LTEA_HepaRG_UGT1A6: Life Technologies and Expression Analysis (LTEA) Assay for UDP glucuronosyltransferase (UGT1A6) using HepaRG (AID 2283539; active means hit-call score of the fitted dose curve at least 0.9, where 1 is the maximum; inactive means score below 0.9); settings: mRNA level, 48 h; actives raise or lower the signal
How it was run: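 Expression was quantified by TaqMan qRT-PCR on Fluidigm arrays with ACTB/GAPDH/POLR2A normalization and bidirectional fitting against 0.5% DMSO. HepaRG cells (~100,000/well) were treated in duplicate for 48 h at eight half-log concentrations up to 100 uM in serum-free induction medium.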

[3] = read-out: X-box binding protein 1 (XBP1), XBP1 (gene 7494); experiment: LTEA_HepaRG_XBP1: Life Technologies and Expression Analysis (LTEA) Assay for X-box binding protein 1 (XBP1) using HepaRG (AID 2283540; active means hit-call score of the fitted dose curve at least 0.9, where 1 is the maximum; inactive means score below 0.9); settings: mRNA level, 48 h; actives raise or lower the signal
How it was run: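 XBP1 transcript by qRT-PCR (housekeeping-normalized: ACTB, GAPDH, POLR2A) after 48 h chemical treatment of HepaRG cells, 8-point half-log series topping at 100 uM, vehicle 0.5% DMSO. Gain and loss of signal fitted relative to DMSO.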

[4] = LTEA_HepaRG_LDH_cytotoxicity: Cytotoxicity Assessment in the Life Technologies and Expression Analysis (LTEA) Assay (AID 2283563)
How it was run: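 LDH release into culture medium read after 48 h chemical treatment of HepaRG cells. Duplicate wells, eight-point half-log series topping at 100 uM, 0.5% DMSO vehicle and baseline.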

[5] = ATG_XTT_Cytotoxicity: Cytotoxicity Assessment in the Attagene TRANS-FACTORIAL HepG2 Assay (AID 2283584)
How it was run: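 Viability endpoint from XTT after 24 h chemical exposure of reporter-transfected human HepG2 liver cells; signal loss fitted relative to DMSO negative control.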

[6] = TOX21_p53_BLA_p2_viability: Viability Assessment in the Tox21 HCT-116 p53 Agonism Beta-lactamase Assay, Phase 2 (AID 2283591);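 further: compound exposure lasted 16 h at 37 °C; actives lower the ATP signal meaning cytotoxicity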
How it was run: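 HCT116 p53-bla cells, 4000/well, dosed after 5 h plating (217-fold dilution of DMSO stocks) and incubated 16 h at 37C. Viability taken as cellular ATP by CellTiter-Glo luminescence after 30 min RT; signal loss marks cytotoxicity.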

[7] = target: Cellular tumor antigen p53 (Homo sapiens) (UniProt P04637); experiment: TOX21_p53_BLA_p2_ratio: Tox21 HCT-116 p53 Agonism Beta-lactamase Assay, Ratio, Phase 2 (AID 2283592)
How it was run: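 Gain-of-signal p53 agonism was scored from the beta-lactamase FRET ratio (460/530 nm, 405 nm excitation) in HCT116 cells treated 16 h at 37C, 5% CO2, with DMSO serving as negative control and baseline.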

[8] = TOX21_p53_BLA_p3_viability: Viability Assessment in the Tox21 HCT-116 p53 Agonism Beta-lactamase Assay, Phase 3 (AID 2283593);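 further: cells exposed to compound for 16 h before reading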
How it was run: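 HCT116 cells, 4000/well, dosed 5 h after plating by pin transfer (217-fold dilution from DMSO stock) and incubated 16 h at 37C, 5% CO2. Viability read as ATP luminescence with CellTiter-Glo after 30 min at room temperature.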

[9] = target: Cellular tumor antigen p53 (Homo sapiens) (UniProt P04637); experiment: TOX21_p53_BLA_p3_ratio: Tox21 HCT-116 p53 Agonism Beta-lactamase Assay, Ratio, Phase 3 (AID 2283596)
How it was run: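 HCT116 p53-bla cells (4000/well) given compound in DMSO (217-fold dilution) after 5 h, incubated 16 h at 37C. CCF4-AM substrate 2 h at room temperature; 460/530 nm emission ratio, gain fitted against DMSO.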

[10] = TOX21_p53_BLA_p4_viability: Viability Assessment in the Tox21 HCT-116 p53 Agonism Beta-lactamase Assay, Phase 4 (AID 2283597);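 further: hits lower the luminescence signal meaning cytotoxicity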
How it was run: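 Following a 16 h exposure at 37C, the treated HCT116 wells were first read for the FRET ratio. They were then lysed with CellTiter-Glo, and ATP luminescence was recorded after 30 min at room temperature.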

[11] = target: Cellular tumor antigen p53 (Homo sapiens) (UniProt P04637); experiment: TOX21_p53_BLA_p4_ratio: Tox21 HCT-116 p53 Agonism Beta-lactamase Assay, Ratio, Phase 4 (AID 2283601)
How it was run: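 HCT-116 p53 beta-lactamase reporter cells (4000/well) preincubated 5 h, then compound (217-fold dilution of DMSO stock) for 16 h at 37C. CCF4-AM substrate added 2 h at room temperature; 460/530 nm emission ratio fitted upward versus DMSO.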

[12] = Tanguay_ZF_120hpf_MORT_legacy: (Legacy) Oregon State University Tanguay Lab 120 Hour Post-fertilization zebrafish Assay for Mortality (AID 2283633);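 on AC50: fitted as increase in binary mortality versus DMSO negative control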
How it was run: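 Static waterborne exposure from 6 to 120 hpf at 28C of single dechorionated wild-type (5D) embryos per well, 0.64% DMSO final. Death recorded present/absent by brightfield at 24 and 120 hpf.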

[13] = Tanguay_ZF_120hpf_YSE_legacy: (Legacy) Oregon State University Tanguay Lab 120 Hour Post-fertilization zebrafish Assay for Yolk Sac Edema (AID 2283634)
How it was run: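 Presence or absence of yolk sac edema was recorded at 120 hpf in surviving larvae. These were wild-type Tropical 5D embryos, chorion removed at 4 hpf, held in static exposure at 28C from 6 hpf with 0.64% DMSO vehicle.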

[14] = Tanguay_ZF_120hpf_AXIS_legacy: (Legacy) Oregon State University Tanguay Lab 120 Hour Post-fertilization zebrafish Assay for Body Axis Malformation (AID 2283635)
How it was run: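 Binary scoring of axis defects at 120 hpf under brightfield, fitted positive versus DMSO. Tropical 5D embryos, chorion removed by pronase at 4 hpf, were singly exposed in sealed, dark plates at 28C from 6 hpf; DMSO 0.64% final.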

[15] = Tanguay_ZF_120hpf_EYE_legacy: (Legacy) Oregon State University Tanguay Lab 120 Hour Post-fertilization zebrafish Assay for Eye Malformation (AID 2283636);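 further: binary presence or absence of eye malformation scored by brightfield in 120 hpf larvae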
How it was run: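 Dechorionated Tropical 5D zebrafish embryos, one per well from 6 hpf, static exposure to 120 hpf at 28C, 0.64% DMSO. Eye malformation scored present/absent by brightfield; dead embryos not scored.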

[16] = Tanguay_ZF_120hpf_SNOU_legacy: (Legacy) Oregon State University Tanguay Lab 120 Hour Post-fertilization zebrafish Assay for Snout Malformation (AID 2283637)
How it was run: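 Dechorionated tropical 5D wild-type zebrafish embryos exposed statically from 6 to 120 hpf at 28C, one per well, in 0.64% DMSO. Snout malformation scored as present/absent by brightfield at 120 hpf; dead embryos not scored.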

[17] = Tanguay_ZF_120hpf_JAW_legacy: (Legacy) Oregon State University Tanguay Lab 120 Hour Post-fertilization zebrafish Assay for Jaw Malformation (AID 2283638)
How it was run: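 Binary jaw-malformation call at 120 hpf by brightfield microscopy. Embryos (Tropical 5D strain, chorion removed at 4 hpf) were dosed statically at 6 hpf, one per well, at 28C with 0.64% DMSO. Embryos that died were not scored.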

[18] = Tanguay_ZF_120hpf_OTIC_legacy: (Legacy) Oregon State University Tanguay Lab 120 Hour Post-fertilization zebrafish Assay for Otic Vesicle Malformation (AID 2283639)
How it was run: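 Tropical 5D wild-type zebrafish embryos were exposed statically in sealed, foil-covered plates at 28C until 120 hpf, with 0.64% (vol/vol) DMSO final. Otic vesicle malformation was scored present/absent by brightfield microscopy, with DMSO as baseline.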

[19] = TOX21_p53_BLA_p5_viability: Viability Assessment in the Tox21 HCT-116 p53 Agonism Beta-lactamase Assay, Phase 5 (AID 2283600)
How it was run: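 After the 460/530 nm beta-lactamase measurement, the wells received an ATP-detection luciferase reagent; signal was read 30 min later at RT. Compound treatment lasted 16 h on cells pre-incubated 5 h post-seeding.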

[20] = target: Cellular tumor antigen p53 (Homo sapiens) (UniProt P04637); experiment: TOX21_p53_BLA_p5_ratio: Tox21 HCT-116 p53 Agonism Beta-lactamase Assay, Ratio, Phase 5 (AID 2283599)
How it was run: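 HCT-116 p53-bla cells (4000/well) plated 5 h, dosed with compound (217-fold DMSO dilution) for 16 h at 37 C; CCF4-AM substrate 2 h at room temperature. Activity is the 460/530 nm emission ratio (405 nm excitation), fitted in gain-of-signal direction versus DMSO.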

Measured: AC50

Cellular tumor antigen p53 (Homo sapiens), sequence (P04637 whole entry, looked up): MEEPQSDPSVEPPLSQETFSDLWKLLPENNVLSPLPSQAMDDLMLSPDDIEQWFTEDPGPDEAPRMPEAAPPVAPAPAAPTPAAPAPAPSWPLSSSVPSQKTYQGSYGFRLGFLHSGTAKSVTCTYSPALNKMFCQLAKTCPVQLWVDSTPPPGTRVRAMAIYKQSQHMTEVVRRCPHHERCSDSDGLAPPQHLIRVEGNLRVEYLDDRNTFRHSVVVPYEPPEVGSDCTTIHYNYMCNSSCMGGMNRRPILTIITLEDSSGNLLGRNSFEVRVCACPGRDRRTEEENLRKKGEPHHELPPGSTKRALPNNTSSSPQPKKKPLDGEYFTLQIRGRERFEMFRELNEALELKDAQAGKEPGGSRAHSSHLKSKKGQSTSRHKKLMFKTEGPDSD

CC(=O)OCCOCCOCCOC(C)=O
not listed: [19] | [20]
inactive: all other assays above

CC1=C(/C=C/C(C)=C/C=C/C(C)=C/CO)C(C)(C)CCC1
active: [1] 41.5 µM | [10] 78.5 µM
not listed: [17] | [20]
inactive: all other assays above

OC[C@@H](O)[C@@H](O)[C@H](O)[C@H](O)CO
not listed: [10] | [20]
inactive: all other assays above

CC(=O)C(C)=CC1C(C)=CCCC1(C)C (centres undefined)
not listed: [10] | [11] | [13] | [17] | [20]
inactive: all other assays above

O=C(O)Cc1ccccc1Nc1c(Cl)cccc1Cl
inactive: [2] | [3] | [4] | [5] | [6] | [7] | [8] | [9] | [11] | [13] | [14] | [15] | [16] | [17] | [18]
active: [1] 6.2 µM | [7] 68.9 µM | [9] 86 µM | [11] 71.7 µM | [12] 30.6 µM

C1CCC(SSC2CCCCC2)CC1
not listed: [10] | [15] | [16] | [20]
inactive: all other assays above

Cc1ccccc1Cl
not listed: [10] | [20]
inactive: all other assays above

O=c1[nH]cc(F)c(=O)[nH]1
active: [6] 1.34 µM and 1.39 µM | [7] 2.4 µM and 1.97 µM and 4.59 µM | [8] 882 nM and 2.38 µM | [9] 2.99 µM and 2.3 µM and 5.29 µM | [19] 1.68 µM | [11] 3.73 µM and 4.64 µM and 5.42 µM
inactive: [1] | [2] | [3] | [4] | [5] | [6] | [8] | [19] | [12] | [14] | [15] | [16] | [17] | [18]

Nc1ccc2c(c1)C(=O)c1ccccc1C2=O
active: [1] 7.74 µM | [3] 10.3 µM
not listed: [10] | [20]
inactive: all other assays above

Nc1ccc(S(=O)(=O)c2ccc(N)cc2)cc1
not listed: [10] | [13]
inactive: all other assays above

CCCCCC(=O)O
not listed: [10] | [19]
inactive: all other assays above

c1cc(-c2ccncc2)ccn1
active: [1] 50 µM
not listed: [10] | [14]
inactive: all other assays above

C[C@]12C=CC(=O)C=C1CC[C@@H]1[C@@H]2C(=O)C[C@@]2(C)[C@H]1CC[C@]2(O)C(=O)CO
active: [1] 50 µM
not listed: [9] | [10] | [11] | [14]
inactive: all other assays above

Cc1cccc(C)c1O
not listed: [10] | [18]
inactive: all other assays above
